# Records with an inconclusive call do not appear. Where a call stands in place of a potency, no number is given. Activity calls are given as the source filed them. Calls come from the whole dose curve; as a rule, active = well fitted curve in the direction sought with a large enough effect; inconclusive = small, poorly fitted or top-dose-only effect, or another doubt; inactive = no such curve, though single readings can be large; an effect the other way counts as inactive or inconclusive.
# Target: Rap guanine nucleotide exchange factor 3 (Homo sapiens) (UniProt O95398)
# Sequence (O95398 whole entry, looked up): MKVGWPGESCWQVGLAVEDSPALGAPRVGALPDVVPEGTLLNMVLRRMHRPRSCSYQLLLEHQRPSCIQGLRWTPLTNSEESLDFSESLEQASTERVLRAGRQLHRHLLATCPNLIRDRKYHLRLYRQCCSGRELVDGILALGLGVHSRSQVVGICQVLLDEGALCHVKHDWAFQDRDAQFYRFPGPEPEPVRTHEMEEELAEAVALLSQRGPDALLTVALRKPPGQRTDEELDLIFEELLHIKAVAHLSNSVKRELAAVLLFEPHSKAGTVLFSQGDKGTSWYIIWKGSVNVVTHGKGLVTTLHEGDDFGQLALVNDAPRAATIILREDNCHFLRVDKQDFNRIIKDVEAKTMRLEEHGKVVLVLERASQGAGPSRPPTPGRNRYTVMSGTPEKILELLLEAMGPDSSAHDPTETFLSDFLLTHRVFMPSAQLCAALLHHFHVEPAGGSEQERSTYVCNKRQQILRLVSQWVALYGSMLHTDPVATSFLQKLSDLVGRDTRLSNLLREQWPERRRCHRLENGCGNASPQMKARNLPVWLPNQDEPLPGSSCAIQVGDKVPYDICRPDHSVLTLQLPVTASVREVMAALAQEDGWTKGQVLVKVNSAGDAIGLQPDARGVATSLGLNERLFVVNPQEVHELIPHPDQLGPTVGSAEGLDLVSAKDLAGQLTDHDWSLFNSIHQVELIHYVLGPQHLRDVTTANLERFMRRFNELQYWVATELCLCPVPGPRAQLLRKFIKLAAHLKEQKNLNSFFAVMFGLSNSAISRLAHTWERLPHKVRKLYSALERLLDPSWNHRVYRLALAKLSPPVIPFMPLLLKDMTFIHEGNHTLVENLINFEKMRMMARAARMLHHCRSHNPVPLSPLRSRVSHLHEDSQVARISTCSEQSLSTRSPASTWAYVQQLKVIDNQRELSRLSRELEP
# Test: Counterscreen qHTS for antagonist of cAMP-regulated guanine nucleotide exchange factor 3 (EPAC1) (AID 1645888);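 note: fluorescence loss as bound BODIPY-GDP is released from Rap1B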
# Details: Rap1B-BODIPY-GDP nucleotide exchange, fluorescence; series mostly up to 154 µM
# How it was run: (§1)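 Rap1B-BODIPY-GDP 250 nM + GDP 50 uM; cpds 7-pt, final 9.74 nM–152 uM (activator mode) or from 7.32 nM upwards (inhibitor mode); RT; FI 480/540 nm at 5 and 30 min, then ± cAMP, reread.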
SMILES,"activity change, negative = inhibition",Potency
CNc1nc(C)cc(C)c1S(=O)(=O)c1ccc(C)cc1,-11.2% [at 30.8 µM] (inactive),–
CCN(CC(=O)Nc1ccccc1C(=O)NC1CC1)Cc1cccs1,–,inactive
COc1cc(C(c2c(C(=O)O)[nH]c3ccccc23)c2c(C(=O)O)[nH]c3ccccc23)ccc1OCc1ccccc1,–,inactive
COCCn1c(SCc2ccccc2F)nc2ccccc2c1=O,-6.24% [at 30.8 µM] (inactive),–
C=CCn1c(SC(F)F)nc2scc(-c3ccco3)c2c1=O,–,inactive
CNC(=O)CSc1nc2ccccc2c(=O)n1-c1cc(OC)ccc1OC,-17.1% [at 30.8 µM] (inactive),–
Cc1ccccc1-c1cc2nc(NCCN3CCNC3=O)n(C)c(=O)c2s1,–,inactive
Cc1ccc(-c2ccccc2C2=CC(=O)CC(C)(C)C2=O)cc1,11.7% [at 30.8 µM] (inactive),–
CCCCOc1ccc(/C=C/C(=O)OCC(=O)NC(=O)NCC(C)C)cc1OCC,–,inactive
CCOC(=O)c1c(NC(=O)/C=C/C(=O)O)sc(C)c1-c1ccc(C(C)(C)C)cc1,–,inactive
O=C(CN1C(=O)NC2(CCCC2)C1=O)Nc1nc2c(F)cc(F)cc2s1,–,inactive
CCOC(=O)C1=C(C)N=c2s/c(=C\c3ccc(OCC(=O)O)cc3)c(=O)n2C1c1ccc(OC(C)C)cc1 (stereo not given),–,inactive
CCN(CC(=O)Nc1c(F)cccc1F)C(=O)/C=C/c1ccc2ccccc2n1,–,inactive
CC(=O)c1c(-c2ccccc2)c2cc(Cl)ccc2n(C)c1=O,-1.67% [at 30.8 µM] (inactive),–
COc1ccccc1Oc1ncnc2c1oc1ccccc12,7.03% [at 30.8 µM] (inactive),–
CCC(C(=O)OC(C)C)c1ccc2ccccc2c1 (stereo not given),–,inactive
COc1ccc2nc(N3C(=O)C(O)=C(C(=O)c4ccco4)C3c3ccc(C)o3)sc2c1 (stereo not given),–,inactive
C#CCOc1nc(C)cc(C)c1S(=O)(=O)c1ccccc1C,-7.83% [at 30.8 µM] (inactive),–
COCCN(CCOC)Cc1cc(=O)oc2cc(C)c(Cl)cc12,–,inactive
O=C(O)CN1C(=O)/C(=C\c2cc(Br)ccc2OCc2ccc([N+](=O)[O-])cc2)SC1=S,–,inactive

SMILES,"activity change, negative = inhibition",Potency
CC(C)(C)c1ccc(OCC(=O)Nc2ccc(C(=O)Nc3ccccc3C(=O)O)cc2)cc1,–,inactive
CCOC(=O)c1cc2c(ccn2C)n1Cc1ccccc1Cl,–,inactive
O=C(CN1CCCCCC1)Nc1ccccc1Oc1ccccc1,–,inactive
COC(=O)C1=CN(Cc2cccs2)C=C(C(=O)OC)C1c1cccc(Cl)c1,-4.15% [at 30.8 µM] (inactive),–
O=S(=O)(Nc1ccc(C(O)(C(F)(F)F)C(F)(F)F)cc1)c1ccc(Cl)c2nonc12,–,inactive
Cc1cc(/C=C2\SC(=S)NC2=O)c(C)n1-c1ccc(O)cc1,–,inactive
COc1cc(/C=C2\SC(=Nc3ccc(Cl)c(C(=O)O)c3)NC2=O)c(Br)c(Br)c1O,-1.87% [at 30.8 µM] (inactive),–
COc1ccc(C(=O)n2c(-c3ccco3)nc3ccccc32)cc1,-27.8% [at 30.8 µM] (inactive),–
O=C(N/N=C/c1ccccc1O)c1ccc2c(c1)OCO2,–,inactive
Cc1cc(C)n(Cc2ccc(C(=O)N/N=C/c3ccc(-c4ccc([N+](=O)[O-])cc4)o3)o2)n1,–,inactive
CC(C(=O)Nc1ccc(O)c(C(=O)O)c1)N1C(=O)/C(=C/c2cccs2)SC1=S (stereo not given),–,inactive
COc1ccc(OC)c(NC2c3ccccc3C(=O)N2c2cccnc2)c1 (stereo not given),–,inactive
O=C(NN1C(=O)/C(=C/c2ccc(O)c([N+](=O)[O-])c2)SC1=S)c1ccccc1Cl,–,inactive
COc1cc(/C=C2/C(=O)NN(c3ccc(Cl)c(Cl)c3)C2=O)cc([N+](=O)[O-])c1O,–,inactive
COc1ccccc1C1CCN(c2ccc(CO)cc2[N+](=O)[O-])CC1,–,inactive
CC(C)c1ccc(OCC(=O)Nc2cccc(C(=O)Nc3ccccc3C(=O)O)c2)cc1,–,inactive
CCOc1ccc(Br)cc1S(=O)(=O)Nc1ccc(S(=O)(=O)Nc2cc(C)on2)cc1,–,inactive
Cc1nnc(SCCn2c(N3CCC(Cc4ccccc4)CC3)nc3c2c(=O)[nH]c(=O)n3C)s1,–,inactive
COc1ccc(N(C(=O)c2snc(C(N)=O)c2N)C(C(=O)NC2CCCC2)c2cccs2)cc1OC (stereo not given),–,inactive
COc1ccc(OC)c(C(C[N+](=O)[O-])c2c(C)cc3ccccn23)c1 (stereo not given),–,inactive

# Target: Rap guanine nucleotide exchange factor 3 (Homo sapiens) (UniProt O95398)
# Test: Counterscreen qHTS for agonist of cAMP-regulated guanine nucleotide exchange factor 3 (EPAC1) (AID 1645889); note: nearly all actives have a fitted effect of over 40% in size
# Details: EPAC1 Rap1B-BODIPY-GDP exchange, fluorescence; series mostly up to 154 µM
# How it was run: as §1
SMILES,activation,Potency
CNc1nc(C)cc(C)c1S(=O)(=O)c1ccc(C)cc1,14.5% [at 30.8 µM] (inactive),–
CCN(CC(=O)Nc1ccccc1C(=O)NC1CC1)Cc1cccs1,–,inactive
COc1cc(C(c2c(C(=O)O)[nH]c3ccccc23)c2c(C(=O)O)[nH]c3ccccc23)ccc1OCc1ccccc1,–,inactive
COCCn1c(SCc2ccccc2F)nc2ccccc2c1=O,12.3% [at 30.8 µM] (inactive),–
C=CCn1c(SC(F)F)nc2scc(-c3ccco3)c2c1=O,–,inactive
CNC(=O)CSc1nc2ccccc2c(=O)n1-c1cc(OC)ccc1OC,5.72% [at 30.8 µM] (inactive),–
Cc1ccccc1-c1cc2nc(NCCN3CCNC3=O)n(C)c(=O)c2s1,–,inactive
Cc1ccc(-c2ccccc2C2=CC(=O)CC(C)(C)C2=O)cc1,11.7% [at 30.8 µM] (inactive),–
CCCCOc1ccc(/C=C/C(=O)OCC(=O)NC(=O)NCC(C)C)cc1OCC,–,inactive
CCOC(=O)c1c(NC(=O)/C=C/C(=O)O)sc(C)c1-c1ccc(C(C)(C)C)cc1,–,inactive
O=C(CN1C(=O)NC2(CCCC2)C1=O)Nc1nc2c(F)cc(F)cc2s1,–,inactive
CCOC(=O)C1=C(C)N=c2s/c(=C\c3ccc(OCC(=O)O)cc3)c(=O)n2C1c1ccc(OC(C)C)cc1 (stereo not given),–,inactive
CCN(CC(=O)Nc1c(F)cccc1F)C(=O)/C=C/c1ccc2ccccc2n1,–,inactive
CC(=O)c1c(-c2ccccc2)c2cc(Cl)ccc2n(C)c1=O,9.36% [at 30.8 µM] (inactive),–
COc1ccccc1Oc1ncnc2c1oc1ccccc12,5.04% [at 30.8 µM] (inactive),–
CCC(C(=O)OC(C)C)c1ccc2ccccc2c1 (stereo not given),–,inactive
COc1ccc2nc(N3C(=O)C(O)=C(C(=O)c4ccco4)C3c3ccc(C)o3)sc2c1 (stereo not given),–,inactive
C#CCOc1nc(C)cc(C)c1S(=O)(=O)c1ccccc1C,-3.33% [at 30.8 µM] (inactive),–
COCCN(CCOC)Cc1cc(=O)oc2cc(C)c(Cl)cc12,–,inactive
O=C(O)CN1C(=O)/C(=C\c2cc(Br)ccc2OCc2ccc([N+](=O)[O-])cc2)SC1=S,–,inactive

SMILES,activation,Potency
CC(C)(C)c1ccc(OCC(=O)Nc2ccc(C(=O)Nc3ccccc3C(=O)O)cc2)cc1,–,inactive
CCOC(=O)c1cc2c(ccn2C)n1Cc1ccccc1Cl,–,inactive
O=C(CN1CCCCCC1)Nc1ccccc1Oc1ccccc1,–,inactive
COC(=O)C1=CN(Cc2cccs2)C=C(C(=O)OC)C1c1cccc(Cl)c1,24.6% [at 30.8 µM] (inactive),–
O=S(=O)(Nc1ccc(C(O)(C(F)(F)F)C(F)(F)F)cc1)c1ccc(Cl)c2nonc12,–,inactive
Cc1cc(/C=C2\SC(=S)NC2=O)c(C)n1-c1ccc(O)cc1,–,inactive
COc1cc(/C=C2\SC(=Nc3ccc(Cl)c(C(=O)O)c3)NC2=O)c(Br)c(Br)c1O,0.17% [at 30.8 µM] (inactive),–
COc1ccc(C(=O)n2c(-c3ccco3)nc3ccccc32)cc1,10% [at 30.8 µM] (inactive),–
O=C(N/N=C/c1ccccc1O)c1ccc2c(c1)OCO2,–,inactive
Cc1cc(C)n(Cc2ccc(C(=O)N/N=C/c3ccc(-c4ccc([N+](=O)[O-])cc4)o3)o2)n1,–,inactive
CC(C(=O)Nc1ccc(O)c(C(=O)O)c1)N1C(=O)/C(=C/c2cccs2)SC1=S (stereo not given),–,inactive
COc1ccc(OC)c(NC2c3ccccc3C(=O)N2c2cccnc2)c1 (stereo not given),–,inactive
O=C(NN1C(=O)/C(=C/c2ccc(O)c([N+](=O)[O-])c2)SC1=S)c1ccccc1Cl,–,inactive
COc1cc(/C=C2/C(=O)NN(c3ccc(Cl)c(Cl)c3)C2=O)cc([N+](=O)[O-])c1O,–,inactive
COc1ccccc1C1CCN(c2ccc(CO)cc2[N+](=O)[O-])CC1,–,inactive
CC(C)c1ccc(OCC(=O)Nc2cccc(C(=O)Nc3ccccc3C(=O)O)c2)cc1,–,inactive
CCOc1ccc(Br)cc1S(=O)(=O)Nc1ccc(S(=O)(=O)Nc2cc(C)on2)cc1,–,inactive
Cc1nnc(SCCn2c(N3CCC(Cc4ccccc4)CC3)nc3c2c(=O)[nH]c(=O)n3C)s1,–,inactive
COc1ccc(N(C(=O)c2snc(C(N)=O)c2N)C(C(=O)NC2CCCC2)c2cccs2)cc1OC (stereo not given),–,inactive
COc1ccc(OC)c(C(C[N+](=O)[O-])c2c(C)cc3ccccn23)c1 (stereo not given),–,inactive
